GPR151 ag: human GPR151 activation; PathHunter beta-arrestin GPR151 cells, luminescence; Q8TDV0; AID 1508602; 650,000 tested, 1% active; activation, % at 11.2 µM; in the data active = activation above about 4.9%;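 also: 0% = median of compound wells and 100% = cells with positive control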
Target sequence (Q8TDV0 whole entry, looked up): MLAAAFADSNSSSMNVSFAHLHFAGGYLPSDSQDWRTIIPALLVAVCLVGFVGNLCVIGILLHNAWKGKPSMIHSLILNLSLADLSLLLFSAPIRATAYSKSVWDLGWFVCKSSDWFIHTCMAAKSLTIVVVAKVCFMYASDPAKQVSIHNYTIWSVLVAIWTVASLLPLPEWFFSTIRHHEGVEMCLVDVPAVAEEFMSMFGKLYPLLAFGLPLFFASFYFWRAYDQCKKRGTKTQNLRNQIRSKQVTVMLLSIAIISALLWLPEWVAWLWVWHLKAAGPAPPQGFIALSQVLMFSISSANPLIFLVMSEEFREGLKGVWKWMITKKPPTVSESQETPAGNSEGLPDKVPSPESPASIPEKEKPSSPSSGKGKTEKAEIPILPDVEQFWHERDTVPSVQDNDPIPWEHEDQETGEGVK
TEAD-YAP inh: TEAD-YAP interaction inhibition | HEK-TIYL cells, TEAD-Gal4/YAP UAS-luciferase luminescence | inhibition, % at 9.12 µM | 640,000 tested, 1.4% active; in the data active = inhibition above about 32%;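 also: 0% = median of test compound wells and 100% = reference inhibitor wells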
MITF primary: blocks human microphthalmia-associated transcription factor. 650,000 tested, 0.91% active. AlphaScreen MITF homodimerization, bead proximity signal. inhibition, % at 2.6 µM; in the data active = inhibition above about 50%;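 also: 0% = vehicle wells with protein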
FBW7 act: activators of human E3 ligase FBW7; 650,000 tested, 0.13% active; normalized activity (activation), % at 26.1 µM; AlphaScreen FBW7–phospho-cyclin E peptide binding, activator screen; in the data active = normalized activity above about 1.9%;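 also: purified mutant Fbw7 with reduced substrate affinity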
Active calls of the source: *. Compounds with a hit are over-represented: about 3.5% of the library has one in this group of screens.

Screening CCOC(=O)N1CCC(Nc2ncnc3c2c(-c2ccccc2)cn3-c2ccc(Br)cc2)CC1 returned GPR151 ag -1.6, TEAD-YAP inh 1.9, MITF primary 3.2 and FBW7 act -0.1.
CCCc1cc(C(=O)OC)c(NC(=O)/C=C/C(=O)O)s1 was read as GPR151 ag -0.5, TEAD-YAP inh 36.7*, MITF primary -0.8 and FBW7 act 0.0.
For COc1cc([N+](=O)[O-])ccc1N/C=C/C(=O)c1ccco1 the results were GPR151 ag 0.1, TEAD-YAP inh 71.1*, MITF primary 15.0 and FBW7 act -0.1.
Screening CCCNc1ccnc2c(-c3cccc(C(=O)O)c3)cnn12 returned GPR151 ag -6.9, TEAD-YAP inh 102.7*, MITF primary -9.8 and FBW7 act 0.1.
CCc1ccc(NC(=O)CSc2nc3ccsc3c(=O)n2Cc2ccccc2)cc1 was read as GPR151 ag 3.6, TEAD-YAP inh 23.8, MITF primary -2.7 and FBW7 act -0.1.
`Cc1ccc(NC(=O)COc2ccc(Cl)cc2Cl)nc1` gave GPR151 ag -2.9, TEAD-YAP inh 69.9*, MITF primary 4.2 and FBW7 act 0.8.
CCn1c2ccccc2c2cc(CN3CCCN(C)CC3)ccc21 was read as GPR151 ag -0.2, TEAD-YAP inh -7.5, MITF primary 40.2 and FBW7 act -0.2.
Cc1ccc(NC(=O)Cc2nn(C)c(=O)c3ccccc23)cc1F was read as GPR151 ag 0.6, TEAD-YAP inh 20.2, MITF primary 2.6 and FBW7 act 0.1.
Screening COc1ccc(C(=O)C[n+]2cc(-c3ccc(C)cc3)n3c2CCCCC3)cc1OC returned GPR151 ag 1.6, TEAD-YAP inh 13.2, MITF primary 6.7 and FBW7 act 0.1.
Screening CCn1c(=S)sc2c(=O)n(-c3ccccc3)c(SCc3ccccc3Cl)nc21 returned GPR151 ag -1.5, TEAD-YAP inh -8.0, MITF primary 6.3 and FBW7 act 0.1.
Screening O=C(/C=C\Nc1ccccn1)c1ccccc1 returned GPR151 ag -5.8, TEAD-YAP inh 41.3*, MITF primary 14.1 and FBW7 act 0.0.
For COC(=O)C1=C(C)NC(=O)CC1c1ccc([N+](=O)[O-])cc1 (configuration not stated) the results were GPR151 ag -0.9, TEAD-YAP inh -1.3, MITF primary -6.6 and FBW7 act 0.0.
Screening COc1ccc(O)c(/C=N/N=C2/NC(=O)C(C)S2)c1 (configuration not stated) returned GPR151 ag -8.1, TEAD-YAP inh 67.7*, MITF primary -7.4 and FBW7 act -0.3.
`CC(=O)Oc1ccc2cc(NC(=O)c3ccc(C)cc3)c(=O)oc2c1` gave GPR151 ag -0.4, TEAD-YAP inh 52.5*, MITF primary 9.1 and FBW7 act 0.0.
`O=C1CSC(c2ccc(Cl)cc2Cl)N1` (configuration not stated) gave GPR151 ag 1.5, TEAD-YAP inh 6.8, MITF primary 16.2 and FBW7 act 0.4.
Screening COc1cc(CNCC(C)C)cc(Cl)c1OC returned GPR151 ag 0.1, TEAD-YAP inh 1.9, MITF primary 20.2 and FBW7 act 0.8.
Screening O=C(O)CN1C(=O)SC(Nc2ccccc2)C1=O (configuration not stated) returned GPR151 ag -2.8, TEAD-YAP inh -6.5, MITF primary 0.1 and FBW7 act -0.2.
Screening CCOC(=O)c1c(NC(=O)/C=C/C(N)=O)sc(C)c1C returned GPR151 ag 1.5, TEAD-YAP inh 45.2*, MITF primary 6.2 and FBW7 act 0.0.
Screening CCCn1cc(NC(=O)c2cc3ccccc3o2)cn1 returned GPR151 ag -1.3, TEAD-YAP inh -55.2, MITF primary -8.6 and FBW7 act -0.1.
For Cc1ccc(C(=O)CCC(=O)OCC(=O)Nc2ccccc2C#N)cc1 the results were GPR151 ag -1.2, TEAD-YAP inh 13.2, MITF primary 8.0 and FBW7 act 0.1.
`CCOC(=O)c1ccc(NC(=O)CN2C(=O)C3C4C=CC(C4)C3C2=O)cc1` (configuration not stated) gave GPR151 ag -2.0, TEAD-YAP inh -8.3, MITF primary 25.2 and FBW7 act 0.0.
For COc1ccc(CNC(=O)N2CCC(c3nnc(C4CC4)o3)CC2)cc1 the results were GPR151 ag -0.6, TEAD-YAP inh 1.5, MITF primary 6.5 and FBW7 act 0.9.
Screening Clc1cccc(-n2ncc3c(N4CCOCC4)ncnc32)c1 returned GPR151 ag -2.8, TEAD-YAP inh 71.3*, MITF primary -16.0 and FBW7 act -0.1.
`N#C/C(=C\C=C\c1ccc([N+](=O)[O-])o1)c1nc2ccccc2[nH]1` gave GPR151 ag -1.2, TEAD-YAP inh 58.6*, MITF primary 43.0 and FBW7 act 0.4.
`N#C/C(=C\c1ccc(O)cc1O)c1nc2ccccc2[nH]1` gave GPR151 ag -4.9, TEAD-YAP inh -33.4, MITF primary -3.9 and FBW7 act 0.0.
`COCCNc1ccnc2c(-c3ccc(CCC(=O)O)cc3)cnn12` gave GPR151 ag -3.0, TEAD-YAP inh 50.5*, MITF primary 14.6 and FBW7 act -0.5.
`O=[N+]([O-])c1cc2c(cc1C(O)c1nnc(-c3ccccc3)o1)OCO2` (configuration not stated) gave GPR151 ag 0.0, TEAD-YAP inh 81.3*, MITF primary 16.3 and FBW7 act 0.0.
COc1ccc(CCNc2ncnc3sccc23)cc1 was read as GPR151 ag 1.9, TEAD-YAP inh 48.8*, MITF primary -11.0 and FBW7 act -0.1.
CCc1ccc(-n2c(=S)sc3c(=O)n(-c4ccccc4C)c(SCC(=O)N4CCC(C)CC4)nc32)cc1 was read as GPR151 ag -0.6, TEAD-YAP inh -1.5, MITF primary -7.2 and FBW7 act -0.1.
Screening CCOc1ccc(C2C=C(c3ccc(CC)cc3)Nc3ncnn32)cc1OC (configuration not stated) returned GPR151 ag -0.3, TEAD-YAP inh 37.4*, MITF primary 26.6 and FBW7 act 0.0.
Screening N#Cc1cccc(NC(=O)CSc2nc3ccccc3s2)c1 returned GPR151 ag -1.6, TEAD-YAP inh -4.7, MITF primary 10.2 and FBW7 act -0.1.
Screening O=C(CN1CCC(N2CCCCC2)CC1)NC(c1ccccc1)c1ccccc1 returned GPR151 ag 0.2, TEAD-YAP inh -5.9, MITF primary 14.3 and FBW7 act -0.1.
For CCOC(=O)c1ccc(NC(=O)c2cc(Cl)ccc2NC(=O)c2ccco2)cc1 the results were GPR151 ag 3.0, TEAD-YAP inh 1.5, MITF primary 3.5 and FBW7 act 0.1.
O=C(NC1CC1)c1ccc(-c2nc(Nc3ccc(Oc4ccccc4)cc3)c3ncn(-c4ccsc4)c3n2)cc1 was read as GPR151 ag 1.1, TEAD-YAP inh -1.9, MITF primary 13.6 and FBW7 act -0.1.
For O=C1OC(Nc2nc3ccccc3s2)c2ccccc21 (configuration not stated) the results were GPR151 ag -0.6, TEAD-YAP inh -4.3, MITF primary 10.2 and FBW7 act 2.0*.
`COc1ccc(Br)cc1CNC(=O)Cn1ncc2c(=O)oc3ccccc3c21` gave GPR151 ag 0.7, TEAD-YAP inh -0.7, MITF primary 8.8 and FBW7 act 0.2.
`COc1ccc(CNC(=O)N2CCC(c3nnc(C4CC4)s3)CC2)cc1` gave GPR151 ag 0.4, TEAD-YAP inh 4.4, MITF primary 4.9 and FBW7 act 3.1*.

Source: PubChem
